Numbering of substitutions follows the chain as printed.
Key:
Test in all cases: yeast three-hybrid, YBZ-1, SC-Leu-His + 0.5 mM 3-AT, 4 days
Conditions in all cases: tags: N-Gal4 AD-HA kept; label: inside an RPR1-promoter hybrid RNA with tandem MS2 sites; ssRNA
PUM1 PUF domain R4-EHD = PUM1 PUF domain R4-EHD (Homo sapiens, UniProt Q14671 828-1176, N971E;Q975D)
Summary of the method: (§1)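 Pumilio-1 PUF domain libraries, randomized at the three base-contacting residues of each repeat, were co-expressed with matching RNA elements from a centromeric plasmid in strain YBZ-1, which carries a LexA–MS2 coat fusion and a HIS3 reporter. Transformants grew for four days on SC-Leu (input) or on SC-Leu-His + 0.5 mM 3-AT (selection), and the repeat regions were PCR-amplified and Illumina-sequenced. The interaction score is the log change in variant frequency from input to selection. That logarithm is base 2, with a pseudocount of 1 where a variant was absent.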

PUM1 PUF domain R4-SMS = PUM1 PUF domain R4-SMS (Homo sapiens, UniProt Q14671 828-1176, N971S;H972M;Q975S)
Summary of the method: as §1

PUM1 PUF domain R3-RPR = PUM1 PUF domain R3-RPR (Homo sapiens, UniProt Q14671 828-1176, C935R;R936P;Q939R)
Summary of the method: as §1

PUM1 PUF domain R6-HWR = biological target: T1, PUM1 PUF domain R6-HWR (Homo sapiens, UniProt Q14671 828-1176, N1043H;Y1044W;Q1047R)
T1 sequence: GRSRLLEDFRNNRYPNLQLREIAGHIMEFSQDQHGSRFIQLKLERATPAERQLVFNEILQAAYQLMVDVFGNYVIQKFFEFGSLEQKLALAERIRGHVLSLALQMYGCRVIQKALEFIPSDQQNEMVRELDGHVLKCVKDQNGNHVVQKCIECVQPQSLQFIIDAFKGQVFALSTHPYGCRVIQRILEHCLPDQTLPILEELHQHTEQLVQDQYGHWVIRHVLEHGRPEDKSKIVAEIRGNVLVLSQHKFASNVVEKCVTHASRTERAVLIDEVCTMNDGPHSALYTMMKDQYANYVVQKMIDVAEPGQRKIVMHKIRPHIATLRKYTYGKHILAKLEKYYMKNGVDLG
Summary of the method: as §1

PUM1 PUF domain R8-KWK = PUM1 PUF domain R8-KWK (Homo sapiens, UniProt Q14671 828-1176, N1122K;Y1123W;Q1126K)
Summary of the method: as §1

PUM1 PUF domain R7-KFN = PUM1 PUF domain R7-KFN (Homo sapiens, UniProt Q14671 828-1176, S1079K;N1080F;E1083N)
Summary of the method: as §1

PUM1 PUF domain R7-QCR = PUM1 PUF domain R7-QCR (Homo sapiens, UniProt Q14671 828-1176, S1079Q;N1080C;E1083R)
Summary of the method: as §1

PUM1 PUF domain R4-HNV = PUM1 PUF domain R4-HNV (Homo sapiens, UniProt Q14671 828-1176, N971H;H972N;Q975V)
PUM1 PUF domain R4-HNV, sequence (Q14671 828-1176 N971H/H972N/Q975V): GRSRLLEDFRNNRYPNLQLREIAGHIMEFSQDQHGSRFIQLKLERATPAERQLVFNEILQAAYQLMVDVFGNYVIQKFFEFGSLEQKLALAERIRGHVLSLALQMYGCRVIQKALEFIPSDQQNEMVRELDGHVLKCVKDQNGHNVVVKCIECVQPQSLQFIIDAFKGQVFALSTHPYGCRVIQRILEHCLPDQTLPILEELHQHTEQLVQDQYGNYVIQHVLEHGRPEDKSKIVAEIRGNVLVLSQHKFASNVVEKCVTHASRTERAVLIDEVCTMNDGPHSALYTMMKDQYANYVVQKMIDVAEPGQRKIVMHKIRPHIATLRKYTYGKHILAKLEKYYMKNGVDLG
Summary of the method: as §1

PUM1 PUF domain R6-FWI = biological target: T2, PUM1 PUF domain R6-FWI (Homo sapiens, UniProt Q14671 828-1176, N1043F;Y1044W;Q1047I)
T2 sequence: T1 sequence with H216F, R220I
Summary of the method: as §1

GGCUAGAACUAGUGGAUCCCCCGGCGCCCGGCGGCUCGAGCCCGGGUAAGUGUAAAUAGUCUGCAUGCCGCCGGGCGCCAUGCCUGCAGGUCGACUCUAGAAAACAUG
binding signal (PUM1 PUF domain R4-EHD): 3.48 log2 enrichment (interaction score) | binding signal (PUM1 PUF domain R4-SMS): 2.84 log2 enrichment (interaction score) | binding signal (PUM1 PUF domain R3-RPR): 1.87 log2 enrichment (interaction score) | binding signal (PUM1 PUF domain R6-HWR): 7.48 log2 enrichment (interaction score) | binding signal (PUM1 PUF domain R8-KWK): 5.56 log2 enrichment (interaction score)

GGCUAGAACUAGUGGAUCCCCCGGCGCCCGGCGGCUCGAGCCCGGGUAAGUGUAUAUAGUCUGCAUGCCGCCGGGCGCCAUGCCUGCAGGUCGACUCUAGAAAACAUG
binding signal (PUM1 PUF domain R4-EHD): 6.81 log2 enrichment (interaction score) | binding signal (PUM1 PUF domain R4-SMS): 1.55 log2 enrichment (interaction score)

GGCUAGAACUAGUGGAUCCCCCGGCGCCCGGCGGCUCGAGCCCGGGUAAGUCUAAAUAGUCUGCAUGCCGCCGGGCGCCAUGCCUGCAGGUCGACUCUAGAAAACAUG
binding signal (PUM1 PUF domain R7-KFN): 3.14 log2 enrichment (interaction score) | binding signal (PUM1 PUF domain R7-QCR): 3.59 log2 enrichment (interaction score)

GGCUAGAACUAGUGGAUCCCCCGGCGCCCGGCGGCUCGAGCCCGGGUAAGUGUACAUAGUCUGCAUGCCGCCGGGCGCCAUGCCUGCAGGUCGACUCUAGAAAACAUG
binding signal (PUM1 PUF domain R4-HNV): 2.63 log2 enrichment (interaction score)

GGCUAGAACUAGUGGAUCCCCCGGCGCCCGGCGGCUCGAGCCCGGGUAAGUGUAAUUAGUCUGCAUGCCGCCGGGCGCCAUGCCUGCAGGUCGACUCUAGAAAACAUG
binding signal (PUM1 PUF domain R3-RPR): 5.3 log2 enrichment (interaction score)

GGCUAGAACUAGUGGAUCCCCCGGCGCCCGGCGGCUCGAGCCCGGGUAAGUGAAAAUAGUCUGCAUGCCGCCGGGCGCCAUGCCUGCAGGUCGACUCUAGAAAACAUG
binding signal (PUM1 PUF domain R6-HWR): 1.35 log2 enrichment (interaction score) | binding signal (PUM1 PUF domain R6-FWI): 3.65 log2 enrichment (interaction score)

GGCUAGAACUAGUGGAUCCCCCGGCGCCCGGCGGCUCGAGCCCGGGUAAGCGUAAAUAGUCUGCAUGCCGCCGGGCGCCAUGCCUGCAGGUCGACUCUAGAAAACAUG
binding signal (PUM1 PUF domain R8-KWK): 6.96 log2 enrichment (interaction score)
